Measured values reported in paper PMC7826789 (International Journal of Molecular Sciences, 2021).

These compounds were tested on MYLK4. Settings: Compound Concentration (nM):1000.
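Further: KINOMEscan scanMAX binding as percent activity remaining versus control; lower means stronger binding.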

Structure (SMILES) | Percent Control [%]
CCn1c(-c2nonc2N)nc2c(C#CC(C)(C)O)nc(OCCNC)cc21.Cl [GSK949675] | 100
Cl.O=S1CCN(Cc2ccc(-c3ccc4ncnc(Nc5ccc(OCc6ccccc6)c(F)c5)c4c3)o2)CC1 [GW576924A] | 100
CCS(=O)(=O)c1ccc(OC)c(Nc2ncc(-c3cccc(OC)c3)o2)c1 [GW580509X] | 100
Cl.c1ccc(Cc2nc3ccc(Nc4ncnc5ccccc45)cc3[nH]2)cc1 [GR269666A] | 100
NS(=O)(=O)c1ccc(N/N=C2\C(=O)Nc3ccc(C(=O)NCCc4c[nH]cn4)cc32)cc1 [GW300660X] | 87
C/C(Nc1ccc(S(N)(=O)=O)cc1)=C1/C(=O)Nc2ccccc21 [GW335962X] | 100
COc1ccccc1-c1cc(/C=C2\C(=O)Nc3ncc(Br)cc32)cc(Br)c1O [GW442130X] | 100
NS(=O)(=O)c1ccc(N/N=C2\C(=O)Nc3ccc(-c4cnco4)cc32)cc1 [GW276655] | 49
CN(C)CCNC(=O)Nc1ccc(N(C)c2ccnc(Nc3ccc(CS(C)(=O)=O)cc3)n2)cc1.Cl [GW830900A] | 100
COc1ccc2[nH]c3c4[nH]c5ccc(OC)cc5c4c4c(c3c2c1)C(=O)NC4=O [GW296115X] | 49
COc1cc2ncnc(Nc3ccc4c(cnn4Cc4ccccc4)c3)c2cc1OC.Cl [GW282449A] | 100
NS(=O)(=O)c1ccc(N/N=C2\C(=O)Nc3ccc(Cl)cc32)cc1 [GW280670X] | 100
CN1CCN(C(=O)c2ccc(NC(=O)Nc3ccc(N(C)c4ccnc(Nc5ccc(CS(C)(=O)=O)cc5)n4)cc3)cc2)CC1.Cl [GW830263A] | 98
COC(=O)Nc1nc2ccc(Oc3ccc(NC(=O)Nc4cc(C(F)(F)F)ccc4F)cc3)cc2s1.Cl [GW693917A] | 93
COc1ccc2cc(-c3c(-c4ccncc4)nc(-c4ccc(S(C)(=O)=O)cc4C)n3C)ccc2c1 [SB-633825] | 93
COc1cc(C=NNc2ncnc3c2cnn3-c2ccccc2)ccc1O [GW513184X] | 100
COc1cccc(-n2ncc3c(N/N=C/c4ccncc4)ncnc32)c1 [GW784752X] | 100

Structure (SMILES) | Percent Control [%]
COc1cc(N2CCN(C(C)C)CC2)ccc1Nc1nc(Nc2ccc(F)cc2C(=O)NC[C@@H](O)CO)c2cc[nH]c2n1 [GSK1392956A] | 82
CC(C)COC(=O)c1ccc2c(c1)/C(=C/Nc1ccc(S(N)(=O)=O)cc1)C(=O)N2 [GW416981X] | 100
CC1=C(C(=O)Nc2ccc3[nH]ncc3c2)C(c2ccc3ccccc3c2)CC(=O)N1 (stereo not drawn) [GSK270822A] | 78
NS(=O)(=O)c1ccc(Nc2ncc(-c3ccccc3)o2)cc1 [GW572399X] | 81
CC1=C(C(=O)Nc2ccc3[nH]ncc3c2)C(c2ccc(Cl)c(Cl)c2)CC(=O)N1 (stereo not drawn) [GSK299115A] | 91
NS(=O)(=O)c1ccc(N/N=C2\C(=O)Nc3ccc(C(=O)NCc4ccncc4)cc32)cc1 [GW300657X] | 83
CCc1ccc(Oc2nccc(-c3c(-c4ccc(F)cc4)ncn3C3CCNCC3)n2)cc1 [SB-242719] | 98
Cl.O=C(Nc1ccc(Oc2ccc3[nH]c(NC(=O)c4ccccc4)nc3c2)cc1)Nc1cc(C(F)(F)F)ccc1F [GW709042A] | 100
COc1cccc(-c2c[nH]c3c(N/N=C/c4ccncc4)ncnc23)c1 [GW814408X] | 100
CCS(=O)(=O)c1ccc(OC)c(Nc2ncc(-c3cccc(F)c3)o2)c1 [GW621970X] | 100
Cc1cc(O)cc(C)c1/C=C/c1cncc(C(N)=O)c1 [GW435821X] | 100
Cl.O=C(Nc1ccc(Oc2ccc3[nH]c(NC(=O)c4ccco4)nc3c2)cc1)Nc1cc(C(F)(F)F)ccc1F [GW683134A] | 100
O=C(Nc1n[nH]c2nc(-c3ccc(O)cc3)c(Br)cc12)C1CC1 [SB-725317] | 100
COc1cc2ncn(-c3cc(O[C@H](C)c4ccccc4Cl)c(C(N)=O)s3)c2cc1OC [GSK237701A] | 45
COc1ccc(COc2ccc(Cc3cnc(N)nc3N)cc2OC)cc1 [GW632580X] | 100
O=C1Nc2ccc(C(=O)c3ccco3)cc2C1=Cc1cc(Cl)c(O)c(Cl)c1 [GW406108X] | 69
